Pf Dd2 inh: Plasmodium falciparum Dd2 growth inhibition. P. falciparum Dd2 growth, SYBR Green, 72 h. Potency, µM (series often up to 28.9 µM), inactives show at the top dose activity, negative = inhibition, hits mostly inhibitors. 120,000 tested, 4.3% active; active = well fitted inhibition curve with a large enough effect;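 note: plate controls were DMSO vehicle for no effect and reference drug for full effect; nearly all actives have a fitted effect of over 65% in size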
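Infected erythrocytes (Dd2, 0.3% parasitemia, 2.5% hematocrit final) are added to compound in RPMI-1640/Albumax II medium, grown 72 h at 37C in low oxygen, then lysed with saponin/Triton-X containing SYBR Green and read by fluorescence.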
* hit, by the source's call; i = inactive; [ ] = another dose, or the depositor's remark. The sample as a whole holds a higher share of hits than the screen did. Potency is the fitted concentration of half-maximal effect.

SMILES	Pf Dd2 inh
COc1ccc(CNC(=O)c2cc(C3CC3)nc3c2c(C)nn3-c2cccc(Cl)c2C)cc1	6.4%
COCC(=O)NC[C@@H]1CC[C@H]2C[C@@H]1C2(C)C	-3.6%[44.1 µM]
CNc1nc2c(c(C(=O)N3CCCC3)n1)CN(CC1(O)CCNC1)CC2 (configuration not stated)	-11.2%
Cc1onc(C(=O)NCC2Cn3cccc3CN2C)c1CN1CCCCC1 (configuration not stated)	-23.5%
COc1ccc(CCNc2oc(/C=C/c3ccc(OC)c(OC)c3)nc2C#N)cc1	-19.2%
CC(C)c1nc2c(c(-c3ccc(O)cc3)n1)CN(C(=O)c1ccc(C(F)(F)F)cc1)CC2	i
CC(c1cccs1)N(C)Cc1ccccc1F (configuration not stated)	-6.4%[44.1 µM]
CC(C)c1ccc(NS(=O)(=O)c2ccc3[nH]c(=O)ccc3c2)cc1	-1.6%
Cc1ncc(-c2ccc(F)c3cccnc23)nc1C	-14.3%
CCCCOc1ccc(CNC(=O)c2cnc3sc(N4CCCC4)nn3c2=O)cc1	35.1%
CSc1cccc(NC(=O)NC[C@H]2C[C@@H]3CCN2C[C@@H]3CN2CCSCC2)c1	10µM*
COC(=O)CNC(=O)C1CCCN(c2nc3ncccc3o2)C1 (configuration not stated)	-10.9%[44.1 µM]
Cc1ccc(C(=O)N2CCC(C(NC(=O)c3ccccc3C)C(=O)NCC(C)C)CC2)cc1 (configuration not stated)	7.94µM*
COc1ccc2cc(-c3cn4c(n3)sc3cc(F)ccc34)c(=O)oc2c1	i
CCCC(=O)N1CCc2cc(OC)c(OC)cc2C1COc1ccc(C(=O)OC)cc1 (configuration not stated)	10µM*
CSCC(=O)N1C[C@@H](NC(=O)Nc2ccc(F)cc2F)C[C@H]1C(=O)N[C@H](Cc1c[nH]c2ccccc12)C(N)=O	-15.4%
O=C1NCCN1C1CCN([S+](=O)([O-])c2cccc(C(F)(F)F)c2)CC1	4.4%
Cn1cc(-c2cnc3[nH]cc(CC(=O)Nc4ccccc4Cl)c3c2)cn1	-18.9%[44.1 µM]
Cc1ccc(C(=O)N2CCC3(CC2)CN[S+](=O)([O-])c2ccccc2N3)cc1	-6.3%
COc1ccc(-c2cnc3[nH]cc(CC(=O)Nc4ccc(C(F)(F)F)cc4)c3c2)cc1	i
Cc1nc(-c2ccc(C(F)(F)F)cc2)cc([C@H]2CN3CC[C@H]2C[C@@H]3CNC(=O)N2CCOCC2)n1	i
CCN(CC)c1cc(C)c2cc(NC(=O)c3cccc(OC)c3OC)ccc2n1	-27.1%
CCC(=O)N1Cc2ccccc2CC2(CCCN2Cc2ccccn2)C1 (configuration not stated)	4.8%
Cc1nc(-c2ccccc2)cc([C@H]2CN3CC[C@H]2C[C@@H]3CNC(=O)C(C)(C)C)n1	-0.7%[44.1 µM]
O=[N+]([O-])c1ccc(S(=O)(=O)NCc2nc3cccnc3n2Cc2ccccc2Cl)cc1	-5.5%
SMILES	Pf Dd2 inh
COCCCN1CC2(CCC1=O)CCN(C(=O)C1CCCCn3nnnc31)CC2 (configuration not stated)	-8.6%
Cc1ccc(N2CCC(NC(=O)c3ccc(F)c(F)c3)C2=O)cc1C (configuration not stated)	-19.3%
CCOc1ccc(C(=O)Nc2ccc3nc(N(CC)CC)cc(C)c3c2)cc1	-7.6%
COc1ccc(F)cc1-c1cccc(COc2ccc3c(cnn3CC[S+](C)(=O)[O-])c2)c1	-29.0%
OCC1CN(C2CCC2)CC12CCN(Cc1ccc(F)cc1)CC2 (configuration not stated)	12.6µM*
CCC(C)NC(=O)C(NC(=O)c1ccc(F)cc1)C1CCN(C(=O)c2cccc(F)c2)CC1 (configuration not stated)	i
O=C(Nc1nc2n(n1)C(c1ccc(F)cc1)C=C(c1ccc(Cl)cc1)N2)c1ccco1 (configuration not stated)	8.91µM*
Cc1nc(-c2cccs2)cc([C@H]2CN3CC[C@H]2C[C@@H]3CNC(=O)c2ccc3c(c2)OCO3)n1	8.91µM*
COc1ccc(-c2nc(C(C)C)nc3c2CCN(C(=O)c2ccc(F)cc2)CC3)cc1	11.2µM*
Cc1nc(-c2ccccc2)cc([C@H]2CN3CC[C@H]2C[C@@H]3CNC(=O)N2CCOCC2)n1	i
O=C1Nc2ccc(-c3ccccc3)cc2C(=O)N2CCN(C(=O)c3cccnc3)C[C@H]12	-24.6%[44.1 µM]
Cc1nc(-c2ccco2)cc([C@H]2CN3CC[C@H]2C[C@@H]3CNS(C)(=O)=O)n1	i
O=C(NC[C@H]1OC[C@@H](NC2CCC(F)(F)CC2)[C@@H]1O)C1CC1	15.3%[44.1 µM]
CC(C)CNC(=O)c1cc(C2CC2)nc2c1c(C1CCCN1)nn2-c1ccccc1 (configuration not stated)	4.47µM*
Cn1ncc(N2CCC(CNC(=O)CN3CCCC3=O)C2)cc1=O (configuration not stated)	-17.1%
CC(C)c1nc2c(c(-c3ccc(O)cc3)n1)CN(C(=O)C1CCCC1)CC2	i
Cc1nc(-c2ccc(F)cc2)cc([C@H]2CN3CC[C@H]2C[C@@H]3CNC(=O)Nc2cccc(C#N)c2)n1	-12.8%
COc1ccc(C(=O)N2CCC(N3CC4CC(C3)[C@H]3CCCC(=O)N3C4)CC2)cn1 (some centres not stated)	-5.1%
Cc1ccc(NS(=O)(=O)c2ccc3[nH]c(=O)ccc3c2)cc1N(C)C	-16.0%
Cc1ccc2c(=O)cc(C(=O)Nc3sc4c(c3C(=O)NCc3ccco3)CCC4)oc2c1C	38.3%
CN(C)CCCC(=O)NC[C@@H]1CC[C@H]2C[C@@H]1C2(C)C	10µM*
COCCNC(=O)c1cc(C2CC2)nc2c1c(C1CCCN1)nn2C (configuration not stated)	-4.7%
COCCOCc1nc(C2CCCN2C(=O)c2ccccn2)no1 (configuration not stated)	17.5%
CNC(=O)CCn1ncc2cc(OC3CCc4cccc(-c5ccnc(OC)c5)c43)ccc21 (configuration not stated)	-7.0%
COc1ccc(-c2ccc3c(c2)C(=O)N2CCN(C(=O)CC(C)(C)C)C[C@@H]2C(=O)N3)cc1	i
SMILES	Pf Dd2 inh
CC1(C)C(=O)Nc2ccc(S(=O)(=O)N3CCC(c4noc(-c5ccccn5)n4)C3)cc21 (configuration not stated)	13.5%[5.79 µM]
CCC(CC)NC(=O)CCC1CCN(C(=O)c2ccccc2Cl)CC1	-12.6%
COC[C@H]1C[C@@H](NC(=O)c2ccc(C(F)(F)F)cc2)[C@H](O)[C@@H]1O	-5.1%[44.1 µM]
Cc1ccc(C2C=C(c3ccc(Cl)cc3)Nc3nc(NS(=O)(=O)c4ccccc4)nn32)cc1 (configuration not stated)	19.6%
CNC(=O)CCn1ncc2cc(OCc3ccccc3-c3c(Cl)cccc3OC)ccc21	3.98µM*
O=C(CN1C(=O)NC2(CCCCC2)C1=O)NCCc1cccs1	13.0%
O=C(Nc1cccc(C(F)(F)F)c1)OC[C@H]1C[C@@H]2CCN1C[C@@H]2c1cc(C2CCCC2)nc(-c2ccncc2)n1	2.51µM*
COc1ccc(C(=O)Nc2nc3n(n2)C(c2ccccc2)C=C(c2ccccc2)N3)cc1 (configuration not stated)	i
COc1cccc(F)c1-c1ccc(COc2ccc3c(cnn3CCC(=O)O)c2)cc1	-19.7%[44.1 µM]
CCOC(=O)c1cccc(NC(=O)CCSCCc2ccccn2)c1	-18.5%
O=c1[nH]c(N2CCc3ccccc3C2)nc2c1CCN(Cc1cccnc1)CC2	6.1%[5.79 µM]
O=C(COc1ccccc1)NC1CCN(c2ccccc2)C1=O (configuration not stated)	28.7%
O=C(NCc1ccncc1)c1cc(C2CC2)nc2c1c(C1CCCN1)nn2-c1ccccc1 (configuration not stated)	8.91µM*
COc1cc(F)cc(-c2ccc(COc3ccc4c(cnn4CCC(=O)O)c3)cc2)c1	-18.1%[44.1 µM]
Cc1ccccc1C(=O)Nc1sc2c(c1C(=O)O)CCC(C(C)(C)C)C2 (configuration not stated)	-27.1%
COc1ccc(-c2nc(C(C)C)nc3c2CCN(C(C)=O)CC3)cc1	i
Cc1nc(-c2ccccc2)cc([C@H]2CN3CC[C@H]2C[C@@H]3CNC(=O)c2ccco2)n1	i
